# Experimental data published in PubChem BioAssay AID1259354 (Paczesny and Yang Labs, IUPUI and University of Michigan, 2018).
# Where “and” joins values, the source holds several entries; their conditions need not be identical. Equal entries are not always repeated. In all, about 78,000 compounds went through this assay and about 1,800 (2.3%) were called active. Another 27% or so got no clear call; they are omitted. The sample holds actives, similar compounds and a random draw of the others, so the mix is not that of the screen. No stated cut-off is given here; in the data, active means inhibition above about 30%; inconclusive means mostly about 10% to 28%; inactive means weaker than that.
# Target: Interleukin-1 receptor-like 1 (Homo sapiens) (UniProt Q01638)
# Assay: inhibitors of human ST2 (IL1RL1) binding to IL-33, primary screen, biochemical, AlphaLISA (AID 1259354)
# Conditions: AlphaLISA ST2-Fc/biotin-IL-33 interaction, 1 h; at 17 µM, stronger effect = higher value
# Interleukin-1 receptor-like 1 (Homo sapiens), sequence (Q01638 whole entry, looked up): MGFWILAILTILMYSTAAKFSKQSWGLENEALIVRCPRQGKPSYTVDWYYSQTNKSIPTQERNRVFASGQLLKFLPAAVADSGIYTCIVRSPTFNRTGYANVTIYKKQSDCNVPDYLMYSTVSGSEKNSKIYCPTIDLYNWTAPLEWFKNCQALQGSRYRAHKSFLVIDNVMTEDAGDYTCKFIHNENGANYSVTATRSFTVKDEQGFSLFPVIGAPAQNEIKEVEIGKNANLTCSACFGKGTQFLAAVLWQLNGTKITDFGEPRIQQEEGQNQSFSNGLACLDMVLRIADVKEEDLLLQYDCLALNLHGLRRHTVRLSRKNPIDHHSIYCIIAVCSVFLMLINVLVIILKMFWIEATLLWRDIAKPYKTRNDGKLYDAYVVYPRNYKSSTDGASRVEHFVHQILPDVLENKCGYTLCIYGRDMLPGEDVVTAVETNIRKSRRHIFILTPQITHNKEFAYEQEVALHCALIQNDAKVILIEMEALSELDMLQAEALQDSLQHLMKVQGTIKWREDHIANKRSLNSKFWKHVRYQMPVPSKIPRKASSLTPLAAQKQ
row,Compound,inhibition
1,COc1ccc(C2CC(c3ccc(C)cc3)Nc3ncnn32)cc1 (centres undefined),inactive
2,Cc1nn(C(=O)c2ccccc2)c(C)c1Sc1ccccc1,inactive
3,O=C(Cn1c2ccccc2c(=O)c2ccccc21)Nc1ccccc1Cl,inactive
4,Fc1cccc(CC2CN(Cc3cn[nH]c3-c3ccccc3)CCO2)c1 (centres undefined),inactive
5,CCOc1ccc(NC(=O)C2CCN(S(=O)(=O)c3ccc(OC)c(OC)c3)CC2)cc1,inactive
6,CN(C)CC1(O)CCCN(C(=O)c2ccc(-n3ccnc3)cc2)CC1 (centres undefined),inactive
7,Cc1cccc2nc(-c3ccco3)c(Nc3ccc(F)cc3)n12,inactive
8,C=CCn1c(-c2ccccc2)csc1=Nc1ccc(O)cc1,53% (active) and 41% (active)
9,FC(F)(F)c1cccc(NCn2nnc3ccccc32)c1,inactive
10,N#Cc1nc(COc2ccc(Cl)cc2)oc1N1CCCC1,73% (active)
11,COc1ccc(C2NC(=O)N(C)C(C)=C2[N+](=O)[O-])cc1 (centres undefined),inactive
12,CC(C)NC(=O)c1cc2cc3ccc(Cl)cc3nc2o1,inactive
13,O=C(Nc1ccc([N+](=O)[O-])cc1)c1ccc(Br)cc1,inactive
14,O=C(c1cscn1)N1CCCC(CCc2ccccc2C(F)(F)F)C1 (centres undefined),inactive
15,CC1CCN(S(=O)(=O)c2ccc(Cl)c(C(=O)Nc3ccccc3[N+](=O)[O-])c2)CC1,34% (active)
16,COc1ccccc1NC(NC(=O)c1cccc(Cl)c1)C(Cl)(Cl)Cl (centres undefined),inactive
17,O=C(C(NS(=O)(=O)c1cccs1)c1ccccc1)N1CCc2ccccc21 (centres undefined),inactive
18,Cc1ccnc(CC(C)N(C)C(=O)c2cc(CC(C)C)no2)c1 (centres undefined),inactive
19,COc1ccc(C2=NN3COc4ccc(Cl)cc4C3C2)cc1 (centres undefined),inactive
20,Cc1nc(-c2cccc(NC(=O)C3CCN(c4ccccc4)C3=O)c2)no1 (centres undefined),37% (active)

row,Compound,inhibition
1,O=C(O)c1cccc(N=Cc2nc(-c3ccc(Br)cc3)oc2O)c1,inactive
2,C[C@@H](NC(=O)C1=C[C@@H](NC(=O)CS(=O)(=O)c2ccccc2)[C@@H](O)[C@H](O)C1)C(N)=O,inactive
3,O=C1NN=C(c2ccccc2)/C1=C/c1ccc(-c2ccc(Cl)cc2)o1,49% (active)
4,O=S(=O)(NCc1ccccc1)N1CCc2[nH]nc(C3CCC3)c2C1,inactive
5,Cc1ccc(-n2c(SCC(=O)Nc3ccc([N+](=O)[O-])cc3)nc3c(c2=O)SCC3)cc1,36% (active)
6,CCOC(=O)CSC1=C(C#N)C(c2ccccc2)CC(=O)N1 (centres undefined),inactive
7,CC(C)CN(CC(C)C)S(=O)(=O)c1ccc(C(=O)Nc2sc3c(c2C#N)CCC3)cc1,inactive
8,COc1cccc(-c2ncnn2-c2sc3c(c2C#N)CCCCC3)c1,65% (active)
9,Cn1c(=O)c2c(nc(N3CCCCCC3)n2CC(O)COc2ccc(Cl)cc2)n(C)c1=O (centres undefined),inactive
10,CCc1ccc(CNC(=O)c2cc3cc4ccc(OC)cc4nc3o2)cc1,inactive
11,O=[N+]([O-])c1cc(Cl)ccc1N1CCCNCC1,inactive
12,CN(Cc1ccccc1)C(=O)c1cc(-c2ccc(Cl)cc2)on1,inactive
13,O=C(c1ccccc1F)N1CCc2c(c(C(=O)N3CCOCC3)nn2CCCc2ccccc2)C1,inactive
14,Clc1ccc(-c2csc(Nc3ncccn3)n2)cc1,inactive
15,Cn1c(=O)c2c(nc(Cl)n2CC(=O)NC(C)(C)C)n(C)c1=O,inactive
16,COc1cc2c(C(=O)N3CCCC3)cn(C)c(=O)c2cc1OC,inactive
17,NC(=O)Cn1cnc2c(cnn2-c2ccc(F)cc2)c1=O,inactive
18,COc1cc(/C=C2/C(=O)N(c3ccc(Cl)c(Cl)c3)N=C2C)cc(Br)c1O,37% (active)
19,COc1ccc(S(=O)(=O)ON=C2C=CC(=O)C=C2)cc1,32% (active)
20,O=C1C(Nc2ccc(O)cc2)=C(n2nnc3ccccc32)C(=O)c2ccccc21,47% (active)

row,Compound,inhibition
1,O=C(Nc1ccc([N+](=O)[O-])cc1Br)c1ccncc1,inactive
2,COc1ccc(CCNS(=O)(=O)c2cccc3cccnc23)cc1OC,inactive
3,CCc1ccc(NC(=O)c2ccc(CN3CCOCC3)cc2)cc1,inactive
4,CN1CCN(C(=O)c2ccnc(-c3cc(N)nc4[nH]ccc34)c2)CC1,30% (active)
5,N#C/C(=C\c1cccc(F)c1)c1nc(-c2ccc3c(c2)OCO3)cs1,inactive
6,O=C1C(Nc2ccc(Br)cc2)=CC(=NS(=O)(=O)c2cccs2)c2ccccc21,79% (active)
7,O=C(CN1CCCN(Cc2ccccc2)S1(=O)=O)NCCc1ccccc1,inactive
8,OC(C#Cc1ccccc1)C#Cc1ccccc1,inactive
9,COc1ccc(Br)cc1C(=O)Nc1cccc(Cl)c1,inactive
10,COc1ccc(-c2nc3s/c(=C\C4=Cc5ccccc5OC4C)c(=O)n3n2)cc1 (centres undefined),inactive
11,CS(=O)(=O)n1nnc2ccccc21,inactive
12,O=C(CN1CCN(Cc2ccc(F)cc2)C1=O)NCC1CCCO1 (centres undefined),inactive
13,CC(C)c1ccc(C(=O)NC2CC2)cc1,inactive
14,CN1CCN(CCCNC(=O)COc2ccc3c(c2)C(=O)CC(C)(C)O3)CC1,inactive
15,Nc1nonc1-n1nnc(CN2CCCCC2)c1CN1CCCCC1,inactive
16,CC(C)c1ccc(Nc2c(-c3cccs3)nc3cnccn23)cc1,inactive
17,COc1ccc(N2CCN(Cc3nc4c(c(=O)[nH]c(=O)n4C)n3CCCO)CC2)cc1,inactive
18,Cc1nn(C(=O)c2cccnc2)c(C)c1Sc1ccc(Cl)cc1,inactive
19,O=c1oc2ccccc2c(O)c1C=Nc1ccc(I)cc1,inactive
